A selection: hits, their analogues and other compounds. The true share with any hit is near 1.1%.
TRPV1 ag: HTS Assay for Compounds that Act as Agonists of the Vanilloid Receptor 1 | Transient receptor potential cation channel subfamily V member 1 (Homo sapiens), Q8NER1 | TRPV1-expressing cells, Fluo-8 calcium influx, agonist mode | activation, % at 8.33 µM | 320,000 compounds, 0.19% hits; in the data active means activation above about 80%; inconclusive means between about 30% and that limit
Target sequence (Q8NER1 whole entry, looked up): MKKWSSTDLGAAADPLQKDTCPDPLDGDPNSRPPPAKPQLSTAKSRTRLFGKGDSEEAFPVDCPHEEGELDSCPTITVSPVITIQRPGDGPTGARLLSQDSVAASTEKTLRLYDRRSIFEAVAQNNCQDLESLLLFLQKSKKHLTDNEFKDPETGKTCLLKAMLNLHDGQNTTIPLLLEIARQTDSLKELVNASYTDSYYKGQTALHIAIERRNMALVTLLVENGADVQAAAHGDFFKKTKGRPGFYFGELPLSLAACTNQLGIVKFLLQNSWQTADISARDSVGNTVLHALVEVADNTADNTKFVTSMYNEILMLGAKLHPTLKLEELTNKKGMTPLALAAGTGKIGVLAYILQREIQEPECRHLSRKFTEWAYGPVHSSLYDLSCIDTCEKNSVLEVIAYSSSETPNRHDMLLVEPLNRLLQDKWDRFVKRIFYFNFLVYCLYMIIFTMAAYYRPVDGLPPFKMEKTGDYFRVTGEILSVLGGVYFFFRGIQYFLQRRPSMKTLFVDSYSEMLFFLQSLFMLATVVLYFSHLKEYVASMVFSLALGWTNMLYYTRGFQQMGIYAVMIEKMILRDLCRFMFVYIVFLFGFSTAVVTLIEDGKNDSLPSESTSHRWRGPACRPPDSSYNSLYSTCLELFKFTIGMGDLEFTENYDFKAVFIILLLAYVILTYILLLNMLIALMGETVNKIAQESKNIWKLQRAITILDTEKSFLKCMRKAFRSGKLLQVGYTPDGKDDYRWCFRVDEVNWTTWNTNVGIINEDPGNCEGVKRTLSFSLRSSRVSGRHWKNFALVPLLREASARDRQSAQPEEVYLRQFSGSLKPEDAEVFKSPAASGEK
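Fluo-8 calcium influx in TRPV1-expressing cells, kinetic read (ex 480/em 520 nm). Compound added and read 3 min for agonist activity, followed by capsaicin at EC20 final and 2 min further read for enhancement.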
RXFP1 antagonist: qHTS Assay for Antagonists of the Relaxin Receptor RXFP1; Relaxin receptor 1 (Homo sapiens), Q9HBX9; HEK293-RXFP1, relaxin-stimulated cAMP HTRF, 30 min; active compounds read low; activity change, negative = inhibition, % at 57.5 µM; 350,000 compounds, 0.59% hits; AID 1259400, 2018;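 active means activity change of -60% or lower, but not beyond a set lower limit; inconclusive means change between -60% and -40%, or beyond the set limit; inactive means change above -40%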
gsp antagonist: qHTS for Antagonists of gsp, the Etiologic Mutation Responsible for Fibrous Dysplasia/McCune-Albright Syndrome: qHTS | gsp-mutant cells, cAMP HTRF, 30 min | Potency, µM (titrated, usually from 76.9 µM), hits mostly inhibitors | 340,000 compounds, 0.4% hits; calls by dose curve; cell line not stated here;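 further: intracellular cAMP measured with PDE inhibitor Ro 20-1724 present during compound exposure; nearly all actives have a fitted effect of over 65% in size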
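Cells, 2000/well, grown 16–24 h in DMEM 10% FBS with 0.5 mg/ml G418, then compounds plus […] (300 uM addition stock), 30 min at 37C. cAMP read by HTRF (cAMP-d2 and anti-cAMP antibody-K in lysis buffer) after 30 min RT.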
RXFP1 agonist: qHTS Assay for Agonists of the Relaxin Receptor RXFP1; Relaxin receptor 1 (Homo sapiens), Q9HBX9; HEK293T-RXFP1 cAMP TR-FRET, 30 min; response scale: percent of porcine relaxin response, buffer zero; Potency, µM (highest dose often 57.5 µM), most hits filed as activators; 370,000 compounds, 0.3% hits; AID 2676, 2010; active means well fitted activation curve with a large enough effect; inconclusive means small, poorly fitted or top-dose-only effect; further: nearly all actives have a fitted effect of over 60% in size
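HEK293T cells stably expressing RXFP1 were pretreated with the PDE4 inhibitor Ro 20174, exposed to compounds for 30 min at 37C, lysed, and cAMP was read by TR-FRET. Data normalized to buffer (basal) and 29 nM porcine relaxin (100%).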
TRPV1 PAM: HTS Assay for Compounds that Act as Potentiators of the Vanilloid Receptor 1; potentiation, % at 8.33 µM; Transient receptor potential cation channel subfamily V member 1 (Homo sapiens), Q8NER1; AID 540277, 2011; TRPV1-expressing cells, Fluo-8 calcium influx, capsaicin EC20 potentiation; 320,000 compounds, 0.02% hits; in the data active means potentiation above about 80%; inconclusive means between about 30% and that limit
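Cells expressing TRPV1 were dye-loaded with Fluo-8 and read kinetically: 10 s baseline, 3 min after compound (agonist portion), then 2 min after EC20 capsaicin (allosteric enhancer portion). Calcium-bound dye fluorescence at 480/520 nm.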
gsp ag: qHTS for Agonist of gsp, the Etiologic Mutation Responsible for Fibrous Dysplasia/McCune-Albright Syndrome: qHTS. gsp mutant cells, cAMP HTRF, 30 min. Potency, µM (top dose mostly 76.9 µM), usual class: activators. 340,000 compounds, 0.13% hits. AID 624287, 2012; active means well fitted activation curve with a large enough effect; inconclusive means small, poorly fitted or top-dose-only effect, or another doubt; inactive means no such curve, though single readings can be large or run the other way; cell line not stated here;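 further: phosphodiesterase inhibitor Ro 20-1724 added with compounds to block cAMP breakdown; nearly all actives have a fitted effect of over 60% in size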
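Cells stably selected in G418 were plated at 2000/well, grown 16-24 hr, then given compounds in DMSO with the PDE inhibitor […] (300 uM solution added) for 30 min at 37C; cAMP was read by HTRF.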
Numbers stand for hits; – = inactive; ? = inconclusive; · = no result shown; ! = a repeat was not active; [ ] = remark or other dose.

SMILES	TRPV1 ag	RXFP1 antagonist	gsp antagonist	RXFP1 agonist	TRPV1 PAM	gsp ag
CC(NC(=O)/C(C#N)=C/c1ccc([N+](=O)[O-])o1)c1ccccc1 (stereo not given)	–	-74.5	–	–	–	–
O=C(CSc1nnc2c(Cl)cc(Cl)cn12)NC1CCS(=O)(=O)C1 (stereo not given)	–	–	–	–	–	10µM
COc1cccc(CN(C)C(=O)CCN=C2NS(=O)(=O)c3ccccc32)c1	·	–	–	·	·	–
COc1cc(/C=C2\COC/C(=C\c3cc(OC)c(OC)c(OC)c3)C2=O)cc(OC)c1OC	–	-63	?	–	–	–
COc1cc(/C=C2/CCCC(C(=O)C(F)(F)F)=C2O)ccc1O	–	–	–	–	–	–[15.4 µM]
O=C(c1ccco1)N1CCN(C(=O)c2cc(-c3ccncc3)nc3ccc(Br)cc23)CC1	·	–	?	·	·	–
CCCC(=O)NC(c1ccccc1Cl)c1ccc2cccnc2c1O (stereo not given)	–	-82	–	–	–	–
Cc1nn(-c2ccc(F)cc2)c(Cl)c1C(=O)N(C)CC(=O)Nc1cccc(F)c1	–	–	–	–	–	–[15.4 µM]
N#Cc1nc(-c2ccccc2F)oc1NC1CCCCC1	?	-60	–	–	–	–
COc1cccc(NC(=O)Cn2c3ccc(OC)cc3c3nc4n(c(=O)c32)CCS4)c1	–	–	–	10µM	–	?
COc1ccc(CN2C(=O)c3cccnc3C2=O)cc1S(=O)(=O)N1CCCC(C)C1 (stereo not given)	–	–	–	7.9µM	–	7.9µM
CC(C)C(=O)Nc1ccc(C(=O)CN2C(=O)NC3(CCOc4ccccc43)C2=O)cc1 (stereo not given)	91	–	–	–	–	–
Cc1c(N2CCCC2)cc2c(c1N)C(C)(C)CC2(C)C	–	-71	–	–	–	–[15.4 µM]
CC(C)c1cnc2c(c1SCc1ccc([N+](=O)[O-])cc1)c(=O)n(C)c(=O)n2C	·	–	·	–	·	·
O=C(N/N=C/c1cc(Br)c(O)c(Br)c1)c1cc2c(ccc3ccccc32)o1	–	-100	–	–	–	–[15.4 µM]
CC(C)Oc1ccc(C(=O)/C=C2/C(=O)Nc3ccccc32)cc1	–	?	–	–	–	?
Cc1c([N+](=O)[O-])cc(N2C(=O)C=CC2=O)cc1[N+](=O)[O-]	·	?	–	·	·	–[15.4 µM]
Cc1ccc(NC(=O)c2ccc(S(=O)(=O)NCc3ccco3)cc2)cc1	82	?	–	–	–	–
CC1(C)O[C@@H]2C[C@H]3[C@@H]4CCC5=CC(=O)CC[C@]5(C)[C@@]4(F)[C@@H](O)C[C@]3(C)[C@]2(C(=O)CCl)O1	–	-73	–	–	–	·
CCOC(=O)c1c(C)[nH]c(C)c1S(=O)(=O)N1CCCC(C(=O)N2CCN(c3ccccc3F)CC2)C1 (stereo not given)	·	–	·	–	·	·
CN(C)Cc1cc2ccccc2c2c1COC2	–	–	–	–	–	–
COc1ccccc1C(=O)NCCC(=O)Nc1nc2ccccc2[nH]1	–	-86	–	–	–	–[15.4 µM]
Cc1ccc2c(C)cc(=S)[nH]c2c1	–	–	–	28.2µM	–	22.4µM
Cc1ccc(NC(=O)c2nc(S(=O)(=O)Cc3ccccc3C)ncc2Cl)cc1C	–	-74	–	–	–	–[15.4 µM]
CCOC(=O)C1(Cc2cccc(OC)c2)CCN(Cc2cccc3c2OCO3)CC1	–	-95	–	–	–	–[15.4 µM]
SMILES	TRPV1 ag	RXFP1 antagonist	gsp antagonist	RXFP1 agonist	TRPV1 PAM	gsp ag
Cn1nc(-c2ccc(Cl)cc2)nc2c(=O)n(C)c(=O)nc1-2	–	·	·	4.5µM	–	·
CCN(CC)c1ccc(C=C2C(=O)OC(c3ccccc3)OC2=O)cc1 (stereo not given)	–	–	–	–	–	–
COC(=O)c1c(C(=O)OC)c(-c2ccc(F)cc2)n2c1CS(=O)C2 (stereo not given)	–	–	–	–	–	–
C=CCOc1ccc(C2C(C(=O)c3cccs3)=C(O)C(=O)N2c2nnc(C)s2)cc1 (stereo not given)	·	–	–	·	·	32µM
Cc1cccc(-c2nc3scc(CCNS(=O)(=O)c4ccc(F)c(C(F)(F)F)c4)n3n2)c1	·	–	·	–	·	·
COc1ccccc1N(C(C)=O)C1=C(Cl)C(=O)c2ccccc2C1=O	·	-87	·	·	·	–
CN(C(=O)COC(=O)CSc1ccc([N+](=O)[O-])cc1)C1CCS(=O)(=O)C1 (stereo not given)	–	-100.5	–	–	–	–[15.4 µM]
Cn1cnnc1SCC(=O)Nc1ccc(C#N)cc1	·	–	·	–	·	·
COc1ccc(CCC(=O)NNC(=O)c2ccccn2)cc1OC	–	–	–	–	–	–
COc1ccc(CN(C)C(=O)CNC(=O)c2ccc3ccccc3c2)c(OC)c1	–	–	–	–	–	–[15.4 µM]
COc1ccccc1OCC(=O)NNC(=O)C1CCN(c2ncnc3sc(C)c(C)c23)CC1	–	–	–	–	–	–
CC(C)[C@H](Nc1ncnc2c1oc1ccccc12)C(=O)O	–	–	–	–	–	–[15.4 µM]
O=C(CSc1nc2ccsc2c(=O)n1CC1CCC(C(=O)O)CC1)c1ccc(Cl)cc1 (stereo not given)	–	–	22µM	–	–	–[15.4 µM]
O=[N+]([O-])c1cccc(S(=O)(=O)Nc2nc3ccccc3nc2Nc2cccc(S(=O)(=O)N3CCCCC3)c2)c1	–	–	17.8µM	–	–	–
O=C(Nc1ccccc1-c1nc2ccccc2s1)c1ccco1	–	–	–	–	–	25µM
CCCCCCCCCCn1c2c(c(=N)c3c1CCC3)CCC2	–	-69.4	–	–	–	–[15.4 µM]
OCC1(Cc2cccc(Cl)c2)CCCN(Cc2ccc(F)c(F)c2)C1 (stereo not given)	?	–	–	–	–	–[15.4 µM]
COc1cc(CNC(=O)C2CC(O)CN2C(=O)Nc2ccccc2)cc(OC)c1OC (stereo not given)	·	–	·	·	·	–
O=C(/C=C/c1ccccc1)/C=C/c1ccccc1	?	-67	–	–	–	–
O=C(N/N=C/c1cc(Cl)c(O)c(Cl)c1)c1cc2c(ccc3ccccc32)o1	–	-81	32µM	–	–	?
O=C(OCc1nnc(-c2ccccc2)o1)c1ccc([N+](=O)[O-])o1	–	–	–	–	–	–[15.4 µM]

Screens from PubChem BioAssay.
